From PubChem
ELG1 genotox: induces genotoxicity in HEK293T cells with luciferase-tagged ELG1; Potency, µM (series often up to 46 µM), actives largely listed as activators; HEK293T ELG1-luciferase reporter, luminescence, 16 h; AID 504466; 330,000 compounds, 1.3% hits; further: nearly all actives have a fitted effect of over 60% in size
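After overnight (16 hr) compound treatment at 37 °C, ELG1-luciferase HEK293T cells were lysed with ONE-Glo; luminescence quantified 30 min later at room temperature.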
NPC1 promoter act: activates the NPC1 promoter; Huh7 NPC1 promoter luciferase reporter, 24 h; 320,000 compounds, 2.4% hits; Potency, µM (top dose mostly 9.22 µM), usual class: activators; further: nearly all actives have a fitted effect of over 60% in size
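Luciferase expression driven by the NPC1 promoter was measured in stably transfected Huh7 cells after a 24 h compound incubation, using a luciferase reagent and a luminescence read.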
SMN2 splice enh: enhancers of SMN2 splice variant expression. HEK293 SMN2-luciferase splicing reporter, luminescence, 30-36 h. 210,000 compounds, 2.8% hits. Potency, µM (series often up to 46.1 µM), actives largely listed as activators. AID 1458; further: nearly all actives have a fitted effect of over 55% in size
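HEK293 cells carry an SMN2 […]–luciferase reporter in which exon 7 inclusion puts luciferase in frame. Cells were plated 10-12 h before compound addition, then incubated 30-36 h at 37C. ONE-Glo luminescence was read; sodium butyrate at 4.5 mM final served as control.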
FLuc counter: counter-screen for miR-21 project: firefly luciferase inhibitors or activators; P08659; purified FLuc, Km substrates, luminescence inhibition; 360,000 compounds, 6.9% hits; Potency, µM (titrated, usually from 57.5 µM), hits mostly inhibitors; further: nearly all actives have a fitted effect of over 55% in size
Target sequence (P08659 whole entry, looked up): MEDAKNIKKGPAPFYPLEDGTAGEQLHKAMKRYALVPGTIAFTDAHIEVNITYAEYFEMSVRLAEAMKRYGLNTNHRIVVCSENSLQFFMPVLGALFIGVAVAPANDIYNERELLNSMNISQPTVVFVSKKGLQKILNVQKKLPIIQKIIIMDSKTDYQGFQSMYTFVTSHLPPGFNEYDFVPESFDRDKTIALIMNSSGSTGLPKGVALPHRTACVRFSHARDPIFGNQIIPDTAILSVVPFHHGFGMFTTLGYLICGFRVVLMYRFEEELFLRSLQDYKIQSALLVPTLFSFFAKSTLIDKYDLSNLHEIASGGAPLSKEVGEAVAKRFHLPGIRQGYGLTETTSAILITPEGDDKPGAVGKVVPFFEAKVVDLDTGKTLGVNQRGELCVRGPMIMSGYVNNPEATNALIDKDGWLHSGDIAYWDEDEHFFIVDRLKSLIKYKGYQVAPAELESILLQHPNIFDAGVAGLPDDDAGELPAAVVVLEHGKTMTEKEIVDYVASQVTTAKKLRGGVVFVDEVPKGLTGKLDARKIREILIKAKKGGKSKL
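Biochemical qHTS of compounds, final roughly 60 µM downward over six points, against 10 nM purified firefly luciferase using Km concentrations of substrates (10 uM D-luciferin, 10 uM ATP) in Tris acetate pH 7.5 buffer; luminescence output.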
ELG1 repair inh: ELG1-dependent DNA repair inhibition | 330,000 compounds, 2.3% hits | HEK293T ELG1-luciferase reporter, luminescence, 16 h; DNA damage induced by 5-fluorouridine | Potency, µM (titrated, usually from 46.1 µM), most hits filed as inhibitors; further: nearly all actives have a fitted effect of over 55% in size
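In this reporter screen, reduction of luminescence relative to DMSO vehicle indicated activity. Compounds and 5-fluorouridine were added together to 2,000 cells per well, incubated for 16 hr at 37 °C, then developed with ONE-Glo.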
Rab9 promoter act: activators of Rab9 promoter. Huh7 Rab9 promoter-luciferase reporter, luminescence, 24 h. Potency, µM (titrated, usually from 9.22 µM), actives largely listed as activators. 320,000 compounds, 2.8% hits; further: nearly all actives have a fitted effect of over 60% in size
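Rab9 promoter-driven luciferase in stably transfected Huh7 cells; 1500 cells/well rested 2 h, exposed to compound in DMSO for 24 h at 37 °C, 5% CO2. Luminescence read 10 min after adding luciferase reagent at ambient temperature.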
Hits are given with their value; [ ] = dose if it differs, or a comment. The list is not random: actives were taken first. Their share in the collection is about 9.2%. The call rests on the fitted dose curve; in most records, active means well fitted curve in the direction sought with a large enough effect; inconclusive means small, poorly fitted or top-dose-only effect, or another doubt; inactive means no such curve, though single readings can be large; an effect the other way counts as inactive or inconclusive.

How did CCc1ccc(NC(=O)Nc2ccsc2C(=O)OC)cc1 do in these assays?
ELG1 genotox: 2.1µM; NPC1 promoter act: inactive; FLuc counter: 0.34µM; ELG1 repair inh: inconclusive; Rab9 promoter act: inconclusive

Results for C[C@H](CO)N1C[C@H](C)[C@@H](CN(C)C(=O)Nc2ccc(C(F)(F)F)cc2)Oc2c(NC(=O)Nc3ccc(C(F)(F)F)cc3)cccc2C1=O ?
ELG1 genotox: inactive; ELG1 repair inh: 16.4µM

How did Cn1ccsc1=NC(=O)c1ccccc1F do in these assays?
ELG1 genotox: inactive; NPC1 promoter act: inactive; SMN2 splice enh: inactive; FLuc counter: inactive; ELG1 repair inh: inconclusive; Rab9 promoter act: inactive

What do the screens show for `Cc1cc(F)ccc1NC(=O)Nc1ccc2c(c1)OCO2`?
ELG1 genotox: inconclusive; NPC1 promoter act: inactive; FLuc counter: inactive; ELG1 repair inh: inconclusive; Rab9 promoter act: inactive

What do the screens show for `Cc1ccc2c(c1)c(=O)c(C(=O)c1ccncc1)cn2CC(=O)Nc1c(C)cccc1C`?
FLuc counter: inactive

How did Cc1ccc(C)c(NC(=O)Nc2nnc(N(CC(C)C)CC(C)C)s2)c1 do in these assays?
FLuc counter: inactive

Results for Cc1ccc(Nc2c(-c3ccc(N4CCOCC4)cc3)nc3cnccn23)cc1 ?
ELG1 genotox: inconclusive; NPC1 promoter act: inactive; FLuc counter: 5.36µM; ELG1 repair inh: inconclusive; Rab9 promoter act: inactive

What do the screens show for `Brc1cc2c(cc1Br)OCCOCCOCCOCCO2`?
ELG1 genotox: inactive; NPC1 promoter act: inactive; SMN2 splice enh: inactive; FLuc counter: inactive; ELG1 repair inh: inactive; Rab9 promoter act: inactive

What do the screens show for `CCN(C(=O)CSc1nc2ccccc2n1CC(=O)Nc1ccc(F)cc1F)c1ccccc1`?
FLuc counter: inactive

Results for N#Cc1cnc2cc(-c3ccccc3)nn2c1N ?
ELG1 genotox: inactive; NPC1 promoter act: inconclusive; FLuc counter: inconclusive; ELG1 repair inh: inconclusive; Rab9 promoter act: inconclusive

How did Cc1ccc(S(=O)(=O)O/N=C2\CCCc3ccccc32)cc1 do in these assays?
ELG1 genotox: inactive; NPC1 promoter act: inactive; SMN2 splice enh: inactive; FLuc counter: inactive; ELG1 repair inh: inactive; Rab9 promoter act: inactive

What do the screens show for `CC(=O)c1cccc(OCc2cc(C(=O)N3C[C@H]4CC[C@H]3C4)no2)c1`?
ELG1 genotox: inconclusive; NPC1 promoter act: 2.5µM; FLuc counter: 9.5µM; ELG1 repair inh: inconclusive; Rab9 promoter act: 2µM

How did COc1ccccc1N1CCN(C(CNC(=O)C(=O)NCCc2ccccc2)c2cccnc2)CC1 (stereo not given) do in these assays?
FLuc counter: inactive

What do the screens show for `Cc1nn(-c2ccccc2)c2c1C(c1cccs1)C(C#N)=C(N)O2` (stereo not given)?
ELG1 genotox: inactive; NPC1 promoter act: inactive; SMN2 splice enh: inactive; FLuc counter: 15.1µM; ELG1 repair inh: inconclusive; Rab9 promoter act: inactive

What do the screens show for `Cc1cc2nc(C3CCCN(C(=S)Nc4ccccc4)C3)[nH]c2cc1C` (stereo not given)?
ELG1 genotox: inactive; NPC1 promoter act: inactive; SMN2 splice enh: inactive; FLuc counter: inconclusive; ELG1 repair inh: inactive; Rab9 promoter act: inactive

How did O=C(NCCC1=CCCCC1)c1cnc2n(c1=O)CCS2 do in these assays?
ELG1 genotox: inconclusive; NPC1 promoter act: inconclusive; SMN2 splice enh: 11.2µM; FLuc counter: inconclusive; ELG1 repair inh: inconclusive; Rab9 promoter act: inconclusive

Results for Cc1ccc(NC(=O)Nc2nc3ccccc3s2)cc1NC(=O)Nc1nc2ccccc2s1 ?
ELG1 genotox: inactive; NPC1 promoter act: inactive; FLuc counter: inconclusive; ELG1 repair inh: inactive; Rab9 promoter act: inactive

How did Cc1ccc(NC(=O)CN(C)C(=O)c2cccc(Br)c2)cc1 do in these assays?
ELG1 genotox: inactive; NPC1 promoter act: inactive; FLuc counter: inactive; ELG1 repair inh: inactive; Rab9 promoter act: inactive

Results for Cc1ccc(C)c(N(CC(=O)NC2CCCC2)C(=O)c2cc3cc4cc(C)ccc4nc3s2)c1 ?
ELG1 genotox: inactive; NPC1 promoter act: inactive; SMN2 splice enh: inactive; FLuc counter: inactive; ELG1 repair inh: inactive; Rab9 promoter act: inactive

Results for N#Cc1ccsc1NC(=O)COC(=O)c1cc2ccccc2cc1O ?
ELG1 genotox: inconclusive; NPC1 promoter act: inactive; SMN2 splice enh: 22µM; FLuc counter: 4.3µM; ELG1 repair inh: inconclusive; Rab9 promoter act: 3.2µM

What do the screens show for `Cc1cc2sc(NC(=O)c3ccco3)nc2cc1Cl`?
ELG1 genotox: inconclusive; NPC1 promoter act: 1.4µM; FLuc counter: 1.3µM; ELG1 repair inh: inconclusive; Rab9 promoter act: 1.1µM

Results for Nc1nc2ccccc2n1C(=O)CCc1ccccc1 ?
ELG1 genotox: 2.31µM; NPC1 promoter act: inconclusive; SMN2 splice enh: 10µM; FLuc counter: inconclusive; ELG1 repair inh: inconclusive; Rab9 promoter act: inconclusive

How did COc1ccc(-c2nc3ccccn3c2Cl)cc1 do in these assays?
ELG1 genotox: 1.16µM; NPC1 promoter act: 3.16µM; FLuc counter: 0.426µM; ELG1 repair inh: inconclusive; Rab9 promoter act: 0.794µM

What do the screens show for `COc1ccccc1CNS(=O)(=O)c1cnc(N)nc1`?
FLuc counter: inactive

How did CCOC(=O)c1csc(NC(=O)c2cccs2)n1 do in these assays?
ELG1 genotox: inconclusive; NPC1 promoter act: 2.2µM; FLuc counter: 13µM; ELG1 repair inh: inconclusive; Rab9 promoter act: 2.2µM

How did NS(=O)(=O)c1cccc(NC(=O)CSc2nnc(-c3ccncc3)n2C2CC2)c1 do in these assays?
ELG1 genotox: inactive; ELG1 repair inh: inactive

What do the screens show for `CCc1nc(NC(C)(C)C)c2cnn(-c3ccccc3)c2n1`?
ELG1 genotox: inconclusive; NPC1 promoter act: inconclusive; FLuc counter: 19µM; ELG1 repair inh: inconclusive; Rab9 promoter act: inconclusive

What do the screens show for `Cc1ccc(Cl)cc1-c1ccc(C=Nc2ccc(N3CCOCC3)cc2)o1`?
ELG1 genotox: inactive; NPC1 promoter act: inactive; SMN2 splice enh: inactive; FLuc counter: inactive; ELG1 repair inh: inconclusive; Rab9 promoter act: inactive

Results for COc1ccc(S(=O)(=O)CCC(=O)N2CCN(c3ccccc3F)CC2)cc1 ?
ELG1 genotox: inactive; NPC1 promoter act: inactive; FLuc counter: inactive; ELG1 repair inh: inactive; Rab9 promoter act: inactive

Results for COCCN1Cc2cccc(C(=O)Nc3cccc(-c4nc5ccccc5[nH]4)c3)c2C1=O ?
ELG1 genotox: inactive; NPC1 promoter act: inactive; FLuc counter: inconclusive; ELG1 repair inh: 4.1µM; Rab9 promoter act: inactive

How did CCc1ccc(-c2cc(-c3n[nH]c(=S)n3CC)c3ccccc3n2)cc1 do in these assays?
ELG1 genotox: inactive; NPC1 promoter act: inactive; SMN2 splice enh: inconclusive; FLuc counter: 1.2µM; ELG1 repair inh: inactive; Rab9 promoter act: inactive

What do the screens show for `O=C(CCc1nc2ccccc2c(=O)[nH]1)Nc1nnc(SCc2ccccc2F)s1`?
ELG1 genotox: inconclusive; NPC1 promoter act: inactive; FLuc counter: 19µM; ELG1 repair inh: inconclusive; Rab9 promoter act: inconclusive

What do the screens show for `CCN1CCN(Cc2c(O)ccc3c2O/C(=C\C=C\c2ccccc2OC)C3=O)CC1`?
ELG1 genotox: inactive; NPC1 promoter act: inactive; SMN2 splice enh: inactive; FLuc counter: 4.78µM; ELG1 repair inh: inactive; Rab9 promoter act: inactive
